Source: PubChem BioAssay (NCI)
About 83,000 compounds went through this panel and 20% of them were active in at least one assay; those are over-represented in the sample as a whole.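 For each line, cells grew in 96-well plates with the test compound present at a single concentration for 48 hours.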 Activity calls are given as the source filed them.

Each compound was assayed on HT29 colon (assay: NCI-60 one-dose screen, 48 h (100 = growth as untreated, 0 = no growth, -100 = all killed)). Conditions: 10 µM unless noted.
Experimental: Growth inhibition of the HT29 human tumor cell line is measured as a screen for anti-cancer activity. Cells are grown in 96 well plates and exposed to the test compound for 48 hours. Compounds are tested at a single concentration, which is 10^-5 M for most compounds. The reported endpoint is percent growth (GI% or GIPRCNT), where numbers from 0 - 100% represent growth inhibition, and numbers from -100% - 0 represent cell death. For example, a value of 40 represents 60% growth inhibition. A value of 0 means no net growth occurred over the course of the experiment. A value of -40 indicates 40% of cells at the beginning of the experiment died by the end of the experiment. A value of -100 means all cells are dead at the end of the experiment.
NCI-60 Human Tumor Cell Lines Screen was performed using the standard one-dose NCI protocol, which is described in more detail at https://dtp.cancer.gov/discovery_development/nci-60/default.htm.
Compounds with GIPRCNT values below 10 were considered active. Activity score was based on GIPRCNT using the following formula: […]
Score is 0 for GIPRCNT values of 100 or above, 50 for GIPRCNT values of 0, and 100 for GIPRCNT values of -100.

Row | SMILES | growth
1 | Cn1cc(-c2cc(N)n3nc(-c4cn(C)c5ccc(F)cc45)cc3n2)c2cc(F)ccc21 | -72.8% (active)
2 | O=C(N/N=C/c1ccco1)c1[nH]c2ccc(Br)cc2c1-c1ccccc1 | -25.3% (active)
3 | O=C(N/N=C/c1ccc([N+](=O)[O-])o1)c1[nH]c2ccc(Br)cc2c1-c1ccccc1 | 9.21% (active)
4 | CN(C)CCCOc1c2ccc(Cl)cc2nc2c1oc1ccc(Cl)cc12 | -77.6% (active)
5 | OC1CCN(CCCOc2c3ccc(Cl)cc3nc3c2oc2ccc(Cl)cc23)CC1 | -86% (active)
6 | CN1CCN(Cc2ccc(NC(=O)c3cncc(C#Cc4cnc5[nH]ncc5c4)c3)cc2C(F)(F)F)CC1 | 22.7% (inactive)
7 | CC(C)NC(=O)c1cc(-c2ccc(NC(=O)Nc3ccc(N4CCOCC4)c(C(F)(F)F)c3)cc2)nc2cccnc12 | 60.8% (inactive)
8 | O=C1C2=C(C(=O)c3c(O)cccc31)C(c1ccco1)c1sc(=O)[nH]c1S2 (stereo not given) | 12.5% (inactive)
9 | Cn1c(SCC(=O)Nc2ccc(-c3nc4ccc([N+](=O)[O-])cc4[nH]3)cc2)nc2ccccc2c1=O | 89.7% (inactive)
10 | COc1cc(/C=C/C(=O)c2ccc(F)cc2)ccc1Oc1nc(NCCO)nc(N2CCOCC2)n1 | 53.5% (inactive)
11 | Clc1ccc(-c2cn3cc(Cc4ccc(Cl)c(Cl)c4)sc3n2)cc1 | 90.5% (inactive)
12 | OC1CCN(CCCOc2c3ccccc3nc3c2oc2ccccc23)CC1 | 3.65% (active)
13 | O=C(CSc1nccc(=O)[nH]1)Nc1ccc(-c2nc3ccccc3[nH]2)cc1 | 109% (inactive)
14 | CN(C)CCCNc1c2ccccc2nc2c1oc1ccc(Cl)cc12 | -34% (active)
15 | CC1=C(C)C(=O)C(Nc2cccc(C(F)(F)F)c2)=C(Cl)C1=O | 103% (inactive)
16 | O=c1[nH]c2ccc(Cl)cc2cc1CSc1ccccc1Nc1nccc(-c2ccc(Cl)cc2)n1 | 109% (inactive)
17 | COc1ccc(NC2=CC(=O)C(C)=C(C)C2=O)cc1 | 109% (inactive)
18 | NS(=O)(=O)c1ccc(Nc2nc(Nc3ccccc3)nc(-n3nc(-c4ccccc4)cc3-c3ccccc3)n2)cc1 | 4.52% (active)
19 | OC1CCN(CCCOc2c3ccc(Cl)cc3nc3c2oc2ccccc23)CC1 | -44.3% (active)
20 | Clc1ccc2c(OCCCN3CCOCC3)c3oc4ccccc4c3nc2c1 | 25.2% (inactive)

Row | SMILES | growth
21 | Cn1cc(-c2cc(N)n3nc(-c4cn(C)c5ccc(Br)cc45)cc3n2)c2cc(Br)ccc21 | 4.96% (active)
22 | CN1CCc2c(sc3ncnc(N/N=C/c4ccc(Cl)c(Cl)c4)c23)C1 | -46.6% (active)
23 | C/C(=N\NC(N)=O)c1c(O)sc(=O)[nH]c1=O | 111% (inactive)
24 | COc1cc(OC)c(C2C(Cl)C(=O)N2Nc2ncnc3ccccc23)cc1OC (stereo not given) | 112% (inactive)
25 | CCCCN1C(=O)/C(=c2\sc3n(c2=O)C2C(NN=3)N(CC)C(=O)N2CC)c2cc(Cl)ccc21 (stereo not given) | 88.4% (inactive)
26 | CCCSc1nc(Nc2ccc(/C(C)=N\NC(N)=S)cc2)c(C#N)c(-c2ccc(OC)cc2)n1 | 87.7% (inactive)
27 | CS(=O)(=O)c1ccc(-c2nc3ccccn3c2/C=N/Nc2nc(-c3ccc(Br)cc3)cs2)cc1 | 114% (inactive)
28 | Clc1ccc2oc3c(NCCCn4ccnc4)c4ccccc4nc3c2c1 | -35.2% (active)
29 | COc1cc(/C=C/C(=O)c2ccc(C(F)(F)F)cc2)ccc1Oc1nc(NCCO)nc(N2CCOCC2)n1 | 96.2% (inactive)
30 | CCOC(=O)c1c(NC(=O)c2cccc(C(F)(F)F)c2)sc2cc(O)ccc12 | 105% (inactive)
31 | COc1cccc(COc2ccc(/C=C3/C(=O)Nc4cc(Cl)ccc43)cc2)c1 | 93.8% (inactive)
32 | COc1ccc(C(=O)/C=C/c2ccc(OCc3ccc(Cl)cc3)c(OC)c2)cc1OC | 63.7% (inactive)
33 | Oc1c(Cl)cc(Cl)c2ccc(CN3CCCCC3)nc12 | 48.3% (inactive)
34 | COc1ccc2[nH]cc(-c3cc(N)n4nc(-c5c[nH]c6ccc(OC)cc56)cc4n3)c2c1 | -56.1% (active)
35 | CCN1CCN(/C(=N\c2sc(-c3ccccc3)nc2-c2ccccc2)c2ccccc2)CC1 | 32.6% (inactive)
36 | COc1ccc(-n2c(SCC(=O)Nc3ccc(-c4nc5ccccc5[nH]4)cc3)nc3ccccc3c2=O)cc1 | -5.71% (active)
37 | Nc1cc(-c2c[nH]c3ccc(Cl)cc23)nc2cc(-c3c[nH]c4ccc(Cl)cc34)nn12 | 0.992% (active)
38 | C=CCn1c(SCC(=O)c2ccc(Br)cc2)nnc1-c1c[nH]c2ccccc12 | 104% (inactive)
39 | CN(C)CCCOc1c2ccc(Cl)cc2nc2c1oc1ccccc12 | -45.5% (active)
40 | COc1cc(/C=C/C(=O)c2ccccc2)ccc1Oc1nc(NCCO)nc(N2CCOCC2)n1 | 105% (inactive)
